# Results reported in article PMC7862700, “An all-to-all approach to the identification of sequence-specific readers for epigenetic DNA modifications on cytosine”.
# What was measured:
# Test in all cases: DAPPL (digital affinity profiling via proximity ligation, sequencing); 10 mM Tris-HCl pH 7.5, 50 mM NaCl, 1 mM DTT, 4% glycerol, room temperature, 30 min; GST-TFs on glutathione beads, 16-mer random dsDNA library, 0.1% formaldehyde crosslink after washing; high values mean tight binding
# FEV = target: T1, FEV (Homo sapiens, UniProt Q99581 1-238); conditions: protein: recombinant; tags: N-terminal GST; dsDNA, one strand shown
# T1 sequence: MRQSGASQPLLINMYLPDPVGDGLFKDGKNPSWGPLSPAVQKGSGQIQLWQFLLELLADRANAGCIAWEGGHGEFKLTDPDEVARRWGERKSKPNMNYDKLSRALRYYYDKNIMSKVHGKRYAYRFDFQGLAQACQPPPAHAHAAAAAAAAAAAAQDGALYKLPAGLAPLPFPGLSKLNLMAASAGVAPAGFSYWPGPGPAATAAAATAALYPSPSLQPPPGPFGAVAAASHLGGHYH
# Summary of the method: (§1)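 Pools of DNA-barcoded human transcription factors, expressed in yeast as GST fusions on glutathione beads and combined with a tag-only sample, were incubated with 200 nmole of a 16-mer random double-stranded DNA library. Incubation took 30 min at room temperature in Tris/NaCl/DTT/glycerol buffer and was followed by washing, 0.1% formaldehyde crosslinking, proximity ligation (BsaI/T4 ligase, 1 h, 37 °C), PCR amplification and sequencing on an Illumina NextSeq500. Binding signal is the ratio of a hexamer's read frequency for a factor to its frequency for the tag-only sample.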
# ETV5 = ETV5 (Homo sapiens, UniProt P41161 1-510); conditions: protein: recombinant; tags: N-terminal GST; dsDNA, one strand shown
# ETV5, sequence (P41161 whole entry): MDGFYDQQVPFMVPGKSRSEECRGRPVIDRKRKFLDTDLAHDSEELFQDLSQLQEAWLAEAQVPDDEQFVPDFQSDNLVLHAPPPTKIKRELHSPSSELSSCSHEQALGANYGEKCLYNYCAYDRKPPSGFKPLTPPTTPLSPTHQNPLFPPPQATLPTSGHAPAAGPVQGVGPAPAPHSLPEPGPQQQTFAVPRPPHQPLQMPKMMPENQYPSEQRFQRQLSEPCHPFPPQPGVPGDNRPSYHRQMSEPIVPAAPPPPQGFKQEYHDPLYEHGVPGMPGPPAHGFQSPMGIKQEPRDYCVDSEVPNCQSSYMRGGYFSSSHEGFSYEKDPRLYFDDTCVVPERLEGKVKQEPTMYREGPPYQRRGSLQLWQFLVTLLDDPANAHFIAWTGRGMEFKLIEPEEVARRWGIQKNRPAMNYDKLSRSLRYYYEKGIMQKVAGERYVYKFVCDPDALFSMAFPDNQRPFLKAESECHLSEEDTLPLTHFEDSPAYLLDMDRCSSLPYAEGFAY
# Summary of the method: as §1
# HSF1 = HSF1 (Homo sapiens, UniProt Q00613 1-529); conditions: protein: recombinant; tags: N-terminal GST; chain copies: 3; dsDNA, one strand shown
# HSF1, sequence (Q00613 whole entry): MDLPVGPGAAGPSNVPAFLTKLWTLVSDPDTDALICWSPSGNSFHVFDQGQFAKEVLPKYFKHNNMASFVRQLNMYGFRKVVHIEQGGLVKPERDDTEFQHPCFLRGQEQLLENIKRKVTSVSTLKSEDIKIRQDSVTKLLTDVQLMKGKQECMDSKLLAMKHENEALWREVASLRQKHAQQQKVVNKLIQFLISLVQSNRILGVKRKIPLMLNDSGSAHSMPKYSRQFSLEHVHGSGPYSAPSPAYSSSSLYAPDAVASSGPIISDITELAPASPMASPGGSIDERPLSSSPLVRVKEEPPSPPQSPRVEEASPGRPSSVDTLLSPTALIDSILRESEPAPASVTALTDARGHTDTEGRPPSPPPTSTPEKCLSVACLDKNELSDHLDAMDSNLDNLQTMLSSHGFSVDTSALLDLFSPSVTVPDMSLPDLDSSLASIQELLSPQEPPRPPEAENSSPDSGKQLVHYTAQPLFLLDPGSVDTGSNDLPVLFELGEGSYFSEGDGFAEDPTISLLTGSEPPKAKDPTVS
# Summary of the method: as §1
# SPIC = target: T2, SPIC (Homo sapiens, UniProt Q8N5J4 1-248); conditions: protein: recombinant; tags: N-terminal GST; dsDNA, one strand shown
# T2 sequence: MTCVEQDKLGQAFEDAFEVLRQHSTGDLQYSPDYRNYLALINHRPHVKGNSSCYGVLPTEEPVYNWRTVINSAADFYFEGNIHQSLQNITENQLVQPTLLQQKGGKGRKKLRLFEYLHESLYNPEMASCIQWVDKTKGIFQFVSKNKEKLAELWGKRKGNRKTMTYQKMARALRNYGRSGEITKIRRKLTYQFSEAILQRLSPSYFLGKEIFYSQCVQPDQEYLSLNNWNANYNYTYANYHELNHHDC
# Summary of the method: as §1
# ELF4 = ELF4 (Homo sapiens, UniProt Q99607 1-663); conditions: protein: recombinant; tags: N-terminal GST; dsDNA, one strand shown
# ELF4, sequence (Q99607 whole entry): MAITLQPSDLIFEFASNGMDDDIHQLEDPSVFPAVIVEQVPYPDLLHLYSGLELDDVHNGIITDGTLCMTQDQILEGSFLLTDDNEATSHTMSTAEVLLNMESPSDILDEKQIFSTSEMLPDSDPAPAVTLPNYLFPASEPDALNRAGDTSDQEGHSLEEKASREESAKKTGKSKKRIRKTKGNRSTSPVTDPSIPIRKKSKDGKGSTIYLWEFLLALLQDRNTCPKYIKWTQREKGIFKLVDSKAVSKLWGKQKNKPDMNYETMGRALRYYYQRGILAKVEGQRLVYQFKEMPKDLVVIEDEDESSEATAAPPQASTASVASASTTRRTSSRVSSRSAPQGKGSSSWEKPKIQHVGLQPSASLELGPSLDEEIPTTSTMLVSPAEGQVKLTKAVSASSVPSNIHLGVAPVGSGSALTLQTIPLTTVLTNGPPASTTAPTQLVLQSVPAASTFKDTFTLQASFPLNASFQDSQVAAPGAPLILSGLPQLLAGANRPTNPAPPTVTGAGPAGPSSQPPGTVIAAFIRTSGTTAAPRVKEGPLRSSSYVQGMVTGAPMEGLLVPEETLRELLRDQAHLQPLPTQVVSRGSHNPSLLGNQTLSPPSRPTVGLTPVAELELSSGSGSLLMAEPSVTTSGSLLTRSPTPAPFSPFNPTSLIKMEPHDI
# Summary of the method: as §1
# ELK4 = target: T3, ELK4 (Homo sapiens, UniProt P28324-2 1-405); conditions: protein: recombinant; tags: N-terminal GST; dsDNA, one strand shown
# T3 sequence: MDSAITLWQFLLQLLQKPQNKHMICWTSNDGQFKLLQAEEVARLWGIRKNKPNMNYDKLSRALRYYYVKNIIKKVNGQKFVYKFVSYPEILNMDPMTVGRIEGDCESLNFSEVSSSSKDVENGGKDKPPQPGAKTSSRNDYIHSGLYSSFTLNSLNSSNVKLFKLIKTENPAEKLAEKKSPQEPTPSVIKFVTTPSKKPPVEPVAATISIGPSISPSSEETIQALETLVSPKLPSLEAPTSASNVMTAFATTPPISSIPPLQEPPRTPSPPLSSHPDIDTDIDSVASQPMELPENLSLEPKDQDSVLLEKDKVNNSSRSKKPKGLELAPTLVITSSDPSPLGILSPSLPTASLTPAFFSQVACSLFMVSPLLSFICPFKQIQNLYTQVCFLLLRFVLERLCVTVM
# Summary of the method: as §1
# ETV2 = target: T4, ETV2 (Homo sapiens, UniProt O00321 1-342); conditions: protein: recombinant; tags: N-terminal GST; dsDNA, one strand shown
# T4 sequence: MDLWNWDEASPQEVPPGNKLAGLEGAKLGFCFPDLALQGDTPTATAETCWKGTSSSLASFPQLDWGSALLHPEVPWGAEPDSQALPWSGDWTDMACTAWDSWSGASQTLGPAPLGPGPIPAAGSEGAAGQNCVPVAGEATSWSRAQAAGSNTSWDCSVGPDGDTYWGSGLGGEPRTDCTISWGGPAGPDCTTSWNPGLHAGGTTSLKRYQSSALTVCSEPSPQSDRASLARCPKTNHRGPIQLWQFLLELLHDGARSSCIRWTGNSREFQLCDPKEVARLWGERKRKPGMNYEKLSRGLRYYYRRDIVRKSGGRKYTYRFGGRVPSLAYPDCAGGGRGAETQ
# Summary of the method: as §1
# ELF3 = target: T5, ELF3 (Homo sapiens, UniProt P78545 1-371); conditions: protein: recombinant; tags: N-terminal GST; dsDNA, one strand shown
# T5 sequence: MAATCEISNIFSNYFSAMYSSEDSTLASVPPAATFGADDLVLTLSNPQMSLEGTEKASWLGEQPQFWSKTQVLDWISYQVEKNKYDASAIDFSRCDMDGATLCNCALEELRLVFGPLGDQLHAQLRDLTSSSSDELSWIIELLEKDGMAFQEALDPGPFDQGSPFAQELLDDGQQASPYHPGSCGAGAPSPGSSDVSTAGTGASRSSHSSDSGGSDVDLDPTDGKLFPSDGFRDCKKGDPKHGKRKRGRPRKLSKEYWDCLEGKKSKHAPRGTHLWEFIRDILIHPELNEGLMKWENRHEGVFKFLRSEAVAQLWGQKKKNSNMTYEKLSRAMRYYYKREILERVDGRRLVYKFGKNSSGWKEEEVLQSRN
# Summary of the method: as §1
# CRX = CRX (Homo sapiens, UniProt O43186 1-299); conditions: protein: recombinant; tags: N-terminal GST; dsDNA, one strand shown
# CRX, sequence (O43186 whole entry): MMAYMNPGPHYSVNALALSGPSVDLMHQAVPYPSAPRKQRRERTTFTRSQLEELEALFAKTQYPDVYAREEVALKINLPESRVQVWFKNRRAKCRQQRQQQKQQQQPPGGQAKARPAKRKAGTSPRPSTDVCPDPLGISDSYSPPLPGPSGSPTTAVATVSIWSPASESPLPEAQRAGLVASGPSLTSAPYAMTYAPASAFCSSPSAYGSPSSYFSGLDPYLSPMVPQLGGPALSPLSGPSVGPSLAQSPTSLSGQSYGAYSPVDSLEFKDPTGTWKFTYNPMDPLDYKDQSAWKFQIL
# Summary of the method: as §1
# ETV1 = ETV1 (Homo sapiens, UniProt P50549 1-477); conditions: protein: recombinant; tags: N-terminal GST; dsDNA, one strand shown
# ETV1, sequence (P50549 whole entry): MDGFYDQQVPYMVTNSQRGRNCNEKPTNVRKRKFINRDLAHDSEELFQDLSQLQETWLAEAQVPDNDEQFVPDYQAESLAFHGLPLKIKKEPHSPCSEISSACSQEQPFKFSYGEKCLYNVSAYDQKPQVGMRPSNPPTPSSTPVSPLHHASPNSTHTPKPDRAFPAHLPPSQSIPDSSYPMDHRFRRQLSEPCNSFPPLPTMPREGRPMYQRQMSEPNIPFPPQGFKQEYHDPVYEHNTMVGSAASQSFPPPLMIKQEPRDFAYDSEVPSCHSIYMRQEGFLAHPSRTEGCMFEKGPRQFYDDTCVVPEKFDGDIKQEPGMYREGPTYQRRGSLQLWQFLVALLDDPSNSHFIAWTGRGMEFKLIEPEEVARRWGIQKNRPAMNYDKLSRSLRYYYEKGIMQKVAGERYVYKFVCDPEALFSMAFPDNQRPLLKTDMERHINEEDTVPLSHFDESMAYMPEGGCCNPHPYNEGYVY
# Summary of the method: as §1
# ERF = target: T6, ERF (Homo sapiens, UniProt P50548 1-548); conditions: protein: recombinant; tags: N-terminal GST; dsDNA, one strand shown
# T6 sequence: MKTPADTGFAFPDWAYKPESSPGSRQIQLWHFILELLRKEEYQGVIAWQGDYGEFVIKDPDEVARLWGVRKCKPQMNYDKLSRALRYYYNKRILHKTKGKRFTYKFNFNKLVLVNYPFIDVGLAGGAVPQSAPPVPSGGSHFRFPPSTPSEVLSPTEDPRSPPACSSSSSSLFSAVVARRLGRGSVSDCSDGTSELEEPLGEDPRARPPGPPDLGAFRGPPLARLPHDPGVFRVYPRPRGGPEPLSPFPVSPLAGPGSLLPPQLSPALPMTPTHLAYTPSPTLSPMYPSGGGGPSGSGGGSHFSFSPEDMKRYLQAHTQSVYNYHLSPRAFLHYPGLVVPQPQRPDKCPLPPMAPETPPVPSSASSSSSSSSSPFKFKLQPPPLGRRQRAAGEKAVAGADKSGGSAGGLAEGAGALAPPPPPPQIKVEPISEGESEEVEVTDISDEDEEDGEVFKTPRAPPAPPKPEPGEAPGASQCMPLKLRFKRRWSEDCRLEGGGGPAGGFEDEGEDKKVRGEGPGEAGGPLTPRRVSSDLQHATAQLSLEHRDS
# Summary of the method: as §1
# ETV3L = target: T7, ETV3L (Homo sapiens, UniProt Q6ZN32 1-361); conditions: protein: recombinant; tags: N-terminal GST; dsDNA, one strand shown
# T7 sequence: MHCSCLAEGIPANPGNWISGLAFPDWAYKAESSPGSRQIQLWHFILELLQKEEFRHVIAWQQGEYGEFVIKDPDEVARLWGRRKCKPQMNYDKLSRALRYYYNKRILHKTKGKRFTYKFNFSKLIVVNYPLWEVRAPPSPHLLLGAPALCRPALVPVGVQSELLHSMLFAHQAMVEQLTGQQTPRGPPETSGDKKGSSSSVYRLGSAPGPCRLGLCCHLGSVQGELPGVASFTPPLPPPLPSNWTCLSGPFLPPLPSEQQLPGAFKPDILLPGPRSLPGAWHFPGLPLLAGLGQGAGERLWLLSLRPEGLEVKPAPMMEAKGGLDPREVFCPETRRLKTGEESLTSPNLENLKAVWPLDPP
# Summary of the method: as §1
# ETS2 = target: T8, ETS2 (Homo sapiens, UniProt P15036 1-469); conditions: protein: recombinant; tags: N-terminal GST; dsDNA, one strand shown
# T8 sequence: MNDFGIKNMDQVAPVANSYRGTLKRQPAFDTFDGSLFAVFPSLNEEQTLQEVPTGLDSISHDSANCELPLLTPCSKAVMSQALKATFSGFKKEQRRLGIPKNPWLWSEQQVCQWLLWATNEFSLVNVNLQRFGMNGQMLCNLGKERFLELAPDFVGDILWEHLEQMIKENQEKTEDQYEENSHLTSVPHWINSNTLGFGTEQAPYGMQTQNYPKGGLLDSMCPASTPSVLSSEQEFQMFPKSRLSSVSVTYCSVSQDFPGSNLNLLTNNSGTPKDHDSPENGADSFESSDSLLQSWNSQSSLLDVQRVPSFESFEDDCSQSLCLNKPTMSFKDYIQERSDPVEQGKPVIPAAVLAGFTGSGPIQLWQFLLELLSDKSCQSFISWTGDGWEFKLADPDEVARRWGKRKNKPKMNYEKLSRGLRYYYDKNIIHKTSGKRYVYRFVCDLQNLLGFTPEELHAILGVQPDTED
# Summary of the method: as §1
# SPDEF = target: T9, SPDEF (Homo sapiens, UniProt O95238 1-335); conditions: protein: recombinant; tags: N-terminal GST; dsDNA, one strand shown
# T9 sequence: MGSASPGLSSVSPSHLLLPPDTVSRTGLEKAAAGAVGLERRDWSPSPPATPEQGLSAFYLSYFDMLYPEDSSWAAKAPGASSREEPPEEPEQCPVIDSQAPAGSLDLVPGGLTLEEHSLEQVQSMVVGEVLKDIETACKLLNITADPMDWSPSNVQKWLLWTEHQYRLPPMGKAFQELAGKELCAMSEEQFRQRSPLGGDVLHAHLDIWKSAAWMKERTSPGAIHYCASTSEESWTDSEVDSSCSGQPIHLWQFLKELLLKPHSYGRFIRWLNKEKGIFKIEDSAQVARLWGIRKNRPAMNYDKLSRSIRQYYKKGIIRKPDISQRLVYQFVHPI
# Summary of the method: as §1
# ETV7 = target: T10, ETV7 (Homo sapiens, UniProt Q9Y603 1-341); conditions: protein: recombinant; tags: N-terminal GST; dsDNA, one strand shown
# T10 sequence: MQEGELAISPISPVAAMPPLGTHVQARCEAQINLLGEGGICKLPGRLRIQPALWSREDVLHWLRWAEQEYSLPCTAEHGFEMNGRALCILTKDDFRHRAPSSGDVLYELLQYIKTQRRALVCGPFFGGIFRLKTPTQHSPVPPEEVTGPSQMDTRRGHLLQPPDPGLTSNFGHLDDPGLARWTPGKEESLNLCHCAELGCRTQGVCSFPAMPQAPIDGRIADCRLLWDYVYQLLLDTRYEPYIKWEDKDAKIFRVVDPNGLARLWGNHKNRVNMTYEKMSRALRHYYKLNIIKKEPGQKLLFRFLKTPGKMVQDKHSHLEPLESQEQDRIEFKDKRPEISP
# Summary of the method: as §1
# ELF5 = target: T11, ELF5 (Homo sapiens, UniProt Q9UKW6-2 1-255); conditions: protein: recombinant; tags: N-terminal GST; dsDNA, one strand shown
# T11 sequence: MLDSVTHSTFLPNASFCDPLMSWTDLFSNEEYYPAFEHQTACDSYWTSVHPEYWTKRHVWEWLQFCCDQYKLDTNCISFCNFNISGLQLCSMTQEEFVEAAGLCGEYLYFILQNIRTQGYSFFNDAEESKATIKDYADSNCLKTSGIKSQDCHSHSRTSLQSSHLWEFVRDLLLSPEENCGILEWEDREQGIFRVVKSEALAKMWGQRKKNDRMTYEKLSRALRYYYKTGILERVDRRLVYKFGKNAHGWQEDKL
# Summary of the method: as §1
# ETV3 = target: T12, ETV3 (Homo sapiens, UniProt P41162-2 1-143); conditions: protein: recombinant; tags: N-terminal GST; dsDNA, one strand shown
# T12 sequence: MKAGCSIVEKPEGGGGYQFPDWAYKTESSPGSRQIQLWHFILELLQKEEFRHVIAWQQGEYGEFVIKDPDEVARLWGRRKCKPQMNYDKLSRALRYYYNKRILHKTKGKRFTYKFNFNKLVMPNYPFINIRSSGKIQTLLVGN
# Summary of the method: as §1
# ETV6 = ETV6 (Homo sapiens, UniProt P41212 1-452); conditions: protein: recombinant; tags: N-terminal GST; dsDNA, one strand shown
# ETV6, sequence (P41212 whole entry): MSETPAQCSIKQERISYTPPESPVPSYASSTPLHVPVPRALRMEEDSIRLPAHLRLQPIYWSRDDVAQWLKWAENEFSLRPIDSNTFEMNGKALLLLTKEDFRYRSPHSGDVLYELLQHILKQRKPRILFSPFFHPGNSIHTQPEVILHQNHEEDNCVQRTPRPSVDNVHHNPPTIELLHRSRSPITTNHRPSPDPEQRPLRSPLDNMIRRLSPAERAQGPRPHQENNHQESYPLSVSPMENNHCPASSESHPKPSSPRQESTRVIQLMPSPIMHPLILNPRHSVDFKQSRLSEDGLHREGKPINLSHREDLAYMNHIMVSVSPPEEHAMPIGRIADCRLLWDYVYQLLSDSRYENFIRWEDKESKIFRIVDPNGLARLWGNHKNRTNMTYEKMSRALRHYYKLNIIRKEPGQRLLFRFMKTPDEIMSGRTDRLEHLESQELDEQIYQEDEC
# Summary of the method: as §1
sequence,measurement,setting,value
TACACC,binding signal,FEV,"1.2 fold enrichment (6-mer frequency, TF over GST control)"
same,binding signal,ETV5,"1.15 fold enrichment (6-mer frequency, TF over GST control)"
same,binding signal,HSF1,"1.03 fold enrichment (6-mer frequency, TF over GST control)"
same,binding signal,SPIC,"1.3 fold enrichment (6-mer frequency, TF over GST control)"
same,binding signal,ELF4,"1.22 fold enrichment (6-mer frequency, TF over GST control)"
same,binding signal,ELK4,"1.16 fold enrichment (6-mer frequency, TF over GST control)"
same,binding signal,ETV2,"1.19 fold enrichment (6-mer frequency, TF over GST control)"
same,binding signal,ELF3,"1.11 fold enrichment (6-mer frequency, TF over GST control)"
same,binding signal,CRX,"1.06 fold enrichment (6-mer frequency, TF over GST control)"
same,binding signal,ETV1,"1.25 fold enrichment (6-mer frequency, TF over GST control)"
same,binding signal,ERF,"1.21 fold enrichment (6-mer frequency, TF over GST control)"
same,binding signal,ETV3L,"1.17 fold enrichment (6-mer frequency, TF over GST control)"
same,binding signal,ETS2,"1.1 fold enrichment (6-mer frequency, TF over GST control)"
same,binding signal,SPDEF,"1.24 fold enrichment (6-mer frequency, TF over GST control)"
same,binding signal,ETV7,"1.13 fold enrichment (6-mer frequency, TF over GST control)"
same,binding signal,ELF5,"1.18 fold enrichment (6-mer frequency, TF over GST control)"
same,binding signal,ETV3,"1.18 fold enrichment (6-mer frequency, TF over GST control)"
same,binding signal,ETV6,"1.15 fold enrichment (6-mer frequency, TF over GST control)"
